The source of these data is PubChem BioAssay (NCATS).

Experiment [1] addresses Phospholipid hydroperoxide glutathione peroxidase GPX4 (Homo sapiens) (UniProt P36969). Description: Primary qHTS Assay for Inhibitors of Recombinant Selenoprotein Glutathione Peroxidase 4 (GPX4) (AID 1845192). Note: nearly all actives have a fitted effect of over 65% in size. Note: potency is the fitted concentration of half-maximal effect. The gist of the method:
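GR-coupled assay: recombinant GPX4 preincubated 30 min with compound at room temperature; final 200 nM GPX4, 1 mM GSH, 0.5 mM cumene hydroperoxide, 0.5 mM NADPH, 100 nM GR, 0.01% BSA, pH 7.5 Tris. NADPH fluorescence (340/450 nm) read at 0 and 15 min.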
(In qHTS, concentration-response curves come from the screen itself.)

Experiment [2] in a line: Cell Viability - BJ (AID 421; calls by dose curve;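 note: potency is the fitted concentration of half-maximal effect; cells exposed to compound for 40 hours at 37 °C before readout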). To be noted: BJ fibroblast viability, qHTS. In short, it runs like this:
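Cytotoxicity as drop in intracellular ATP (CellTiter-Glo, 20 min RT) after 40 hr compound exposure of BJ fibroblasts at 37 °C. Titrations scaled between DMSO and 100 uM tamoxifen, Hill-fitted for AC50.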

In experiment [3] the target is Mitogen-activated protein kinase 10 (Mus musculus) (UniProt Q61831). Description: JNK3 AlphaScreen Assay (AID 530; active = well fitted curve in either direction with a large enough effect, not every such curve was filed as active;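 note: kinase came from lysate of stimulated human HepG2 cells; signal reports phosphorylation of biotinylated GST-cJun 1-79 at Ser73 with 10 µM ATP; series mostly up to about 57 µM; % is set by controls: 0 for no effect and ±100 for the full control effect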). The gist of the method:
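Pre-activated (IL-1β/TNFα) JNK3 in HepG2 lysates phosphorylates biotin-GST-cJun(1-79), 10 uM ATP; anti-phospho-cJun(Ser73) AlphaScreen read at room temperature, pH 7.6 Tris buffer. Compounds pre-incubated 15 min as titrations.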

For experiment [4], the target named is Cytochrome P450 3A4 (Homo sapiens) (UniProt P08684). Put plainly: qHTS Assay for Inhibitors and Substrates of Cytochrome P450 3A4 (AID 884). Note: nearly all actives have a fitted effect of over 50% in size. Note: potency is the fitted concentration of half-maximal effect. The gist of the method:
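20 nM human CYP3A4 with 25 uM Luciferin-PPXE (at KM) in 200 mM KPO4, preincubated 10 min with compound; NADPH regeneration started a 60 min RT reaction. Luciferin detected by luminescence, normalized to 57 uM ketoconazole as full inhibition.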

Experiment [5] in a line: Cell Viability - LYMP2-016 (AID 984).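 Note: cells exposed to compound for 24 hours at 37 °C; % is set by controls: 0 for no effect and ±100 for the full control effect; nearly all actives have a fitted effect of over 55% in size.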 The gist of the method: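 Cells were seeded at 2500 per well and rested 5 hr before a 24 hr compound exposure at 37 C. Viability was then gauged as cellular ATP by luciferase luminescence, with AC50 values fitted to the Hill equation.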
The target of experiment [6] is Bile acid receptor (Homo sapiens) (UniProt Q96RI1). Description: qHTS assay for small molecule antagonists of farnesoid X receptor signaling (AID 588526; calls by dose curve; note: % is set by controls: 0 for no effect and ±100 for the full control effect). The gist of the method:
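Antagonist mode: titrated compounds tested against chenodeoxycholic acid stimulation (normalized to 50 uM CDCA and DMSO) in GeneBLAzer HEK293T cells for 16 h. Beta-lactamase read by CCF4 fluorescence; IC50 from Hill fits.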

Experiment [7] has as its target Peroxisome proliferator-activated receptor gamma (Homo sapiens) (UniProt P37231). Description: qHTS assay for small molecule antagonists of peroxisome proliferator-activated receptor gamma signaling (AID 588537; active = well fitted inhibition curve with a large enough effect in the signal ratio, with a control signal flat, not every such curve was filed as active; the % refers to the signal ratio;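 note: reporter cells co-stimulated with 50 nM rosiglitazone agonist during compound treatment; % of control where 0% means no effect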). The gist of the method: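 PPARγ-UAS-bla HEK293 cells (3000/well) in 1% charcoal/dextran-stripped FBS are treated with compound, then stimulated with 50 nM rosiglitazone for 16 h at 37 °C. Read-out is CCF4 β-lactamase fluorescence after 2 h at RT. IC50 comes from Hill fits normalised to rosiglitazone and DMSO.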

The target of experiment [8] is Thyroid hormone receptor beta (Homo sapiens) (UniProt P10828). Put plainly: qHTS assay for small molecule agonists of thyroid hormone receptor beta signaling (AID 588545; calls by dose curve;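 note: 0% = DMSO only and 100% = 10 nM T3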). The gist of the method: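 Stimulation of a TR-driven beta-lactamase reporter was quantified in GripTite HEK 293 cells. Compound series ran for 18 hrs; curves were normalized to T3 and DMSO controls and fitted to yield EC50.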
Chain of Thyroid hormone receptor beta (Homo sapiens) (P10828 whole entry, looked up): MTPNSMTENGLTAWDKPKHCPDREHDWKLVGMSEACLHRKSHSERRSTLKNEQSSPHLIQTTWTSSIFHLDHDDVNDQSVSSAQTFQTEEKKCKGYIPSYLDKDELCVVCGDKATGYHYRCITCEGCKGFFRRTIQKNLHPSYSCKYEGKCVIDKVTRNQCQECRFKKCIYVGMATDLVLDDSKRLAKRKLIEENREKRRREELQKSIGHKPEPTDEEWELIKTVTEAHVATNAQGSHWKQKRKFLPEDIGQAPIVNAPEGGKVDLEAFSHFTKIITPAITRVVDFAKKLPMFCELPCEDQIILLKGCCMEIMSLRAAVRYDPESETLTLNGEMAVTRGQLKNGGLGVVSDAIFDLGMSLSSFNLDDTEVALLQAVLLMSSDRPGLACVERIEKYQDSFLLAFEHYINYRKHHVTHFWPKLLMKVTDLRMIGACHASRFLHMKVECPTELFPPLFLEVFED

A short description of experiment [9]: qHTS assay for small molecule agonists of the antioxidant response element (ARE) signaling pathway (AID 651741; active = well fitted activation curve with a large enough effect in the signal ratio; the % refers to the signal ratio; note: potency is the fitted concentration of half-maximal effect; for activation: % of control where 0% means no effect). In short, it runs like this:
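CellSensor ARE-bla HepG2 cells (2,000/well) carrying ARE-driven beta-lactamase, exposed 16 h at 37 C. LiveBLAzer B/G FRET substrate added for 2 h at room temperature; fluorescence intensity read.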

Experiment [10] is described as follows: qHTS assay for small molecule activators of the nuclear factor-kappa B (NF-kB) signaling pathway (AID 651749; active = well fitted activation curve with a large enough effect in the signal ratio; the % refers to the signal ratio; note: series mostly up to about 77 µM; % of control where 0% means no effect). Particulars: NF-kB-bla ME-180 cells, beta-lactamase FRET ratio, 16 h; stronger effect = higher value. In short, it runs like this: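 NF-kB-bla ME-180 cells carrying a beta-lactamase reporter under an NF-kB response element, 2,000 cells/well, exposed to compound for 16 hr at 37C; FRET-based beta-lactamase fluorescence read-out of pathway activation.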

Experiment [11] in a line: qHTS assay to identify small molecules that stimulate interleukin-8 (IL-8) secretion (AID 651758; active = well fitted activation curve with a large enough effect in the signal ratio; the % refers to the signal ratio; note: 0% is about no effect). In short, it runs like this:
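THP-1 cells (2000/well) exposed to compound 16 h at 37 C; secreted IL-8 then detected by HTRF with cryptate- and XL665-labelled anti-IL-8 antibody pair after 1-3 h at room temperature.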

Experiment [12] is described as follows: Cell Viability - LYMP2-001 (AID 921).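 Note: series mostly up to about 92 µM; cells exposed to compound for 24 h at 37 °C; 0% = DMSO only and full inhibition = tetraoctylammonium bromide control wells; nearly all actives have a fitted effect of over 70% in size.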 In short, it runs like this:
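Steps: seed 2500 lymphoblastoid cells/well; 5 hr, 37 C; add compound; 24 hr, 37 C; CellTiter-Glo reagent, 30 min room temperature; read luminescence. Concentration-response modeled by Hill equation for AC50.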

Experiment [13] deals with Glucocorticoid receptor (Homo sapiens) (UniProt P04150). Put plainly: qHTS assay for small molecule antagonists of glucocorticoid receptor signaling (AID 588533; active = well fitted inhibition curve with a large enough effect in the signal ratio, with a control signal flat, not every such curve was filed as active; the % refers to the signal ratio;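 note: cells stimulated with 2 nM dexamethasone as agonist; % is set by controls: 0 for no effect and ±100 for the full control effect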). In short, it runs like this: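 Antagonist-mode qHTS: compound titrations added to GRE-bla HeLa cells, then dexamethasone 2 nM final; 18 h, 37 C. CCF4 FRET fluorescence normalized to dexamethasone and DMSO; IC50 from Hill fit.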
Chain of Glucocorticoid receptor (Homo sapiens) (P04150 whole entry, looked up): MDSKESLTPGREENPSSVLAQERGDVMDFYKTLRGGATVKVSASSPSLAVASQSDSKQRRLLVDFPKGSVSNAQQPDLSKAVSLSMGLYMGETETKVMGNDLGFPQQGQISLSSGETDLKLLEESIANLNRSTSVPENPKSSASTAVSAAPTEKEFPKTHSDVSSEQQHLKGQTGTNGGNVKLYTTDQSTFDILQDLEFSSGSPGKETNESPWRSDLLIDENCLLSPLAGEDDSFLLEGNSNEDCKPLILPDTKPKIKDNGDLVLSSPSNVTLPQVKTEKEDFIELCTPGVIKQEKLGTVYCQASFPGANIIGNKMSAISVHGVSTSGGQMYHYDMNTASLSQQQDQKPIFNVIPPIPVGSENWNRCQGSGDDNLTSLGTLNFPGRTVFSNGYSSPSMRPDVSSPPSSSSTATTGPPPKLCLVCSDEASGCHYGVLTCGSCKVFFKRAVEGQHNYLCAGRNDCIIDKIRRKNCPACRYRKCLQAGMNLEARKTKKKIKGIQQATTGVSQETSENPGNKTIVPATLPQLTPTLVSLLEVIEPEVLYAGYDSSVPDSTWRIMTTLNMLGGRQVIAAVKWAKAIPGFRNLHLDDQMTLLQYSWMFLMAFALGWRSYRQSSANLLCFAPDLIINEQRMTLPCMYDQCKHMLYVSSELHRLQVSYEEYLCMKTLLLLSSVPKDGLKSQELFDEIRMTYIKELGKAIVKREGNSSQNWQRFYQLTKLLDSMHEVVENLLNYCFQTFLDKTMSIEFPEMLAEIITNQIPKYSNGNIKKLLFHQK

Experiment [14] can be described thus: qHTS assay for cell viability of HEK293 cells (AID 743288). Note: potency is the fitted concentration of half-maximal effect; nearly all actives have a fitted effect of over 50% in size. To be noted: ATP luminescence (CellTiter-Glo), 18 h; max response: stronger effect = lower value. In short, it runs like this:
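HEK293 parental, 2,000 cells/well; ≥5 h pre-incubation 37 C; pintool compound addition; 18 h, 37 C; CellTiter-Glo 30 min RT; luminescence read.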

Experiment [15] is described as follows: qHTS assay for small molecule antagonists of peroxisome proliferator-activated receptor delta signaling (AID 588535; active = well fitted inhibition curve with a large enough effect in the signal ratio, with a control signal flat, not every such curve was filed as active; the % refers to the signal ratio;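 for max response: cells co-treated with a PPAR-delta agonist as stimulator during compound exposure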). Particulars: HEK293T PPARd-UAS-bla, beta-lactamase FRET ratio, 18 h; 460 nm channel. In short, it runs like this:
(§1)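 Antagonist-mode beta-lactamase reporter (GeneBLAzer PPAR-delta-UAS-bla) in HEK293T cells, 2% charcoal/dextran FBS, 4000 cells/well. Compound titrations, 18 h at 37 C; CCF4 ratio read, IC50 and efficacy from Hill fits.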

Experiment [16] addresses Peroxisome proliferator-activated receptor delta (Homo sapiens) (UniProt Q03181). The experiment is described as above. The gist of the method: as §1
Experiment [17] can be described thus: qHTS assay for small molecule disruptors of the mitochondrial membrane potential - 5 hr assay (AID 651755; calls by dose curve; note: % is set by controls: 0 for no effect and ±100 for the full control effect; nearly all actives have a fitted effect of over 40% in size). The gist of the method:
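HepG2 cells (2,000/well), attached overnight, exposed to compound 5 hr at 37C, then Mito-MPS dye 30 min. Fluorescence read for monomers (490/535 nm) and aggregates (540/590 nm).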

Experiment [18] is described as follows: Cell Viability - LYMP2-013 (AID 970).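 Note: series mostly up to about 92 µM; cells exposed to compound for 24 h at 37 °C; 0% = DMSO only and full inhibition = tetraoctylammonium bromide control; nearly all actives have a fitted effect of over 55% in size.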 The gist of the method:
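Human lymphoblastoid LYMP2-013 cells, 2500/well, treated 24 h at 37 C in complete medium; viability as intracellular ATP by CellTiter-Glo luminescence after 30 min. AC50 from Hill fits of qHTS concentration-response.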

Experiment [19] has as its target Peroxisome proliferator-activated receptor alpha (Homo sapiens) (UniProt Q07869). Description: qHTS assay for small molecule agonists of the peroxisome proliferator-activated receptor alpha (PPARalpha) signaling pathway (AID 651778). Note: % of control where 0% means no effect. To be noted: PathHunter PPARalpha complementation, chemiluminescence, 6 h; max response: stronger effect = higher value. In short, it runs like this: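 Enzyme-fragment complementation assay in which ligand-bound PPARalpha translocates and forms an active enzyme that generates chemiluminescence. Cells were plated overnight, exposed to compound for 6 hr at 37 C, and then given detection reagent for 60 min at room temperature.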

Where “and” joins values, the source holds several entries; their conditions need not be identical. Equal entries are not always repeated. Inconclusive results are not listed. Calls of active or inactive are those of the source. Unless noted, calls come from the whole dose curve; as a rule, active = well fitted curve in the direction sought with a large enough effect; inconclusive = small, poorly fitted or top-dose-only effect, or another doubt; inactive = no such curve, though single readings can be large; an effect the other way counts as inactive or inconclusive.

Chain of Peroxisome proliferator-activated receptor delta (Homo sapiens) (Q03181 whole entry, looked up): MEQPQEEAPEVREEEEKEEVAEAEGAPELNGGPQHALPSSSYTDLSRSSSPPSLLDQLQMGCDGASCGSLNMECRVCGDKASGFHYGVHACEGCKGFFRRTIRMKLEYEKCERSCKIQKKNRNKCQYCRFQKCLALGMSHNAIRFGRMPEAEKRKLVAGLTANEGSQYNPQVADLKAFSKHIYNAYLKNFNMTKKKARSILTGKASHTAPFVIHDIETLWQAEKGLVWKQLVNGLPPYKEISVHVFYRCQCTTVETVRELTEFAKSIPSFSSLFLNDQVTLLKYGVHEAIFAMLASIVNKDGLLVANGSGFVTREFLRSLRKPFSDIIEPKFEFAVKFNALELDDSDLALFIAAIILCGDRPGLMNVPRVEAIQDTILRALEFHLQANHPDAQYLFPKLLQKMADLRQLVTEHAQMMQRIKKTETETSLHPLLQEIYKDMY
Chain of Bile acid receptor (Homo sapiens) (Q96RI1 whole entry, looked up): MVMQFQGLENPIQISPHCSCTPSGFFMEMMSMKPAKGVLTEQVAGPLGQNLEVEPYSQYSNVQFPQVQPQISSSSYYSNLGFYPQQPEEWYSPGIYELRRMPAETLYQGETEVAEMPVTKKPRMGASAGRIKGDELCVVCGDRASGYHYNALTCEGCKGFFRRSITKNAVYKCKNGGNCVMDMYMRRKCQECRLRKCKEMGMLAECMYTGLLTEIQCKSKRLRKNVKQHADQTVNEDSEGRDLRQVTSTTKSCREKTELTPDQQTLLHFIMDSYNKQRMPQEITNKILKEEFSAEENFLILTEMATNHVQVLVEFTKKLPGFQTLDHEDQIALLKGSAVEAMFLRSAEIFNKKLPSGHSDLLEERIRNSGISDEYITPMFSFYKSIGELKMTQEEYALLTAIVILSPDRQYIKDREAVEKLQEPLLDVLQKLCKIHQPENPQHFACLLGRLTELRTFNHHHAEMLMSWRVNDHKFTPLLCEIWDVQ
Chain of Cytochrome P450 3A4 (Homo sapiens) (P08684 whole entry, looked up): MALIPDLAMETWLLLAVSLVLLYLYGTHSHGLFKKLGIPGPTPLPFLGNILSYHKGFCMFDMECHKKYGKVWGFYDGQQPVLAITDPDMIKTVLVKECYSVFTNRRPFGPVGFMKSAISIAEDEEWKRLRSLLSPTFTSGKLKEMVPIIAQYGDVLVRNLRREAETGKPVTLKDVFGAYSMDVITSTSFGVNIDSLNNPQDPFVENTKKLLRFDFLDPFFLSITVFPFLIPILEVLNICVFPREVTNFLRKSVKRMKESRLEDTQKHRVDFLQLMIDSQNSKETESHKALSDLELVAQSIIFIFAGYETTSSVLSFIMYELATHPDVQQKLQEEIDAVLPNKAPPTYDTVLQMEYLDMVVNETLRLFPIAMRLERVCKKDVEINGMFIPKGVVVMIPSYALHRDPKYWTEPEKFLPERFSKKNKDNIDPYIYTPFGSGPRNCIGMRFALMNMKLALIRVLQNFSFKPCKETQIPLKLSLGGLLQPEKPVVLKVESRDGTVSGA
Chain of Phospholipid hydroperoxide glutathione peroxidase GPX4 (Homo sapiens) (P36969 whole entry, looked up): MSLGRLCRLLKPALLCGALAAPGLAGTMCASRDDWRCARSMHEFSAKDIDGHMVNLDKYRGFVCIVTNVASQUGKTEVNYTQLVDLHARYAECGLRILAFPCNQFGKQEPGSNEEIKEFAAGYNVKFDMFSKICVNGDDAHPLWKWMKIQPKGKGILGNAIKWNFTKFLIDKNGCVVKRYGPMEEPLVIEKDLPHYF
Chain of Peroxisome proliferator-activated receptor gamma (Homo sapiens) (P37231 whole entry, looked up): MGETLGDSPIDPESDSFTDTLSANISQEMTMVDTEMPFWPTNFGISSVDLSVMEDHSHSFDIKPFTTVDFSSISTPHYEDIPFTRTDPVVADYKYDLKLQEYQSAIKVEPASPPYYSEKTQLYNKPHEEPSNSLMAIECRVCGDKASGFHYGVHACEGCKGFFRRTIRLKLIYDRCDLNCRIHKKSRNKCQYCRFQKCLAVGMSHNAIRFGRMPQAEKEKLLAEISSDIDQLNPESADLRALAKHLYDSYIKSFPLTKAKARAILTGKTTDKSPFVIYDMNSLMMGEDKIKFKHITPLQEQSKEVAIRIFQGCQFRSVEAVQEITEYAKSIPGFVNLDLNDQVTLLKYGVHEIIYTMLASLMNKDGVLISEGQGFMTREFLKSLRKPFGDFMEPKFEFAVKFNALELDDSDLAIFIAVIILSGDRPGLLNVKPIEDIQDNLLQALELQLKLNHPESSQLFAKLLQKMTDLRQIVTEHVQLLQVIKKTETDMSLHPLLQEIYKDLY
Chain of Peroxisome proliferator-activated receptor alpha (Homo sapiens) (Q07869 whole entry, looked up, the tested form may be a part): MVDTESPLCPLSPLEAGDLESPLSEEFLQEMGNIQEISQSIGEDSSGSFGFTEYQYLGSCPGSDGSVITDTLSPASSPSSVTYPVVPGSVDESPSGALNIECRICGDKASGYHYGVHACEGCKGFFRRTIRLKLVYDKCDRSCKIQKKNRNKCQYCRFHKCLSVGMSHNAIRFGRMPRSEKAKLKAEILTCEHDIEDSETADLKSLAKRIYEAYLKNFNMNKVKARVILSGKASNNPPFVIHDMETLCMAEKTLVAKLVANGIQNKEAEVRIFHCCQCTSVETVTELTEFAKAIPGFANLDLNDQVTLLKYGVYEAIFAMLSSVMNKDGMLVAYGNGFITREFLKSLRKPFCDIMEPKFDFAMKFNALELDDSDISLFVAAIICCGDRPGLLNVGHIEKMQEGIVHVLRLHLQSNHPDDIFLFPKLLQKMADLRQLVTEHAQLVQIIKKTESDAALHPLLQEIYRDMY

Take `Cc1cc2nc3c(=O)[nH]c(=O)nc-3n(C[C@@H](O)[C@@H](O)[C@@H](O)COP(=O)(O)O)c2cc1C`: the Potency in [1] was 2.55 µM (active).
Regarding `OC[C@H]1O[C@@H](OC[C@H]2O[C@@H](O[C@@H]3[C@@H](O)[C@H](O)O[C@H](CO)[C@H]3O)[C@H](O)[C@@H](O[C@@H]3O[C@H](CO)[C@@H](O)[C@H](O)[C@H]3O)[C@@H]2O)[C@H](O)[C@@H](O)[C@@H]1O`, the Potency result in experiment [1] was “inactive”.
Still for that read-out and setting: to `CC(=O)c1cc2cccc(OCC(O)CNC(C)C)c2o1` (centres undefined) belongs “inactive”; to `CC[C@H]1OC(=O)C[C@@H](OC(C)=O)[C@H](C)[C@@H](O[C@@H]2O[C@H](C)[C@@H](O[C@H]3C[C@@](C)(O)[C@@H](OC(=O)CC(C)C)[C@H](C)O3)[C@H](N(C)C)[C@H]2O)[C@@H](CC=O)C[C@@H](C)C(=O)/C=C/C(C)=C/[C@@H]1CO[C@@H]1O[C@H](C)[C@@H](O)[C@@H](OC)[C@H]1OC`, “inactive”; to `CC[C@H]1OC(=O)[C@H](C)[C@@H](O[C@H]2C[C@@](C)(OC)[C@@H](O)[C@H](C)O2)[C@H](C)[C@@H](O[C@@H]2O[C@H](C)C[C@H](N(C)C)[C@H]2O)C(C)(O)C[C@@H](C)/C(=N\OCOCCOC)[C@H](C)[C@@H](O)[C@]1(C)O` (some centres undefined), “inactive”.
Same read-out and setting: to `CCc1cc2c(cc1CC)CC(NC[C@H](O)c1ccc(O)c3[nH]c(=O)ccc13)C2` belongs 10 µM (active).
Consider `CN(C)C=O`, for which the Potency in experiment [2] is > 92 µM (inactive). The Potency entry in [3], in experiment [4], in experiment [5], in experiment [9] and in [11] was “inactive” each time. For the same molecule, the molecule was classed as inactive in [6], in experiment [7] and in experiment [8]. The activation in [10] is 0.506% (inactive) and -0.104% (inactive) and -1.7% (inactive).
Consider `CCC(=O)O[C@@H]1[C@@H](C)O[C@@H](O[C@H]2[C@H](N(C)C)[C@@H](O)[C@H](O[C@H]3[C@@H](CC=O)C[C@@H](C)[C@@H](OC(C)=O)/C=C/C=C/C[C@@H](C)OC(=O)C[C@@H](OC(=O)CC)[C@@H]3OC)O[C@@H]2C)C[C@]1(C)OC(C)=O`, for which the Potency result in experiment [1] is “inactive”.
Consider `O=C1c2ccccc2C(=O)C1c1ccc2ccccc2n1`, for which the Potency in [4] is 2.51 µM (active); in experiment [9] it was 1.37 µM (active) and 1.5 µM (active); in experiment [14] it was 39.8 µM (active). The Potency entry in experiment [12] and in experiment [13] was “inactive” in each case. Moreover, the outcome in [7] was inactive. For the same molecule, in experiment [10], the activation was -1.78% (inactive) and 4.34% (inactive).
With `[2H]C([2H])([2H])C(O)(CCO[C@@H](C)[C@H]1CC[C@H]2/C(=C/C=C3\C[C@@H](O)C[C@H](O)C3=C)CCC[C@]12C)C([2H])([2H])[2H]`, the Potency result in experiment [1] was “inactive”.
Same read-out and setting: to `CCCCC(C)(O)CC=C[C@H]1[C@H](O)CC(=O)[C@H]1CCCCCCC(=O)OC` (some centres undefined) belongs “inactive”.
Regarding `CCO`, the Potency in [2] is > 92 µM (inactive). In addition, the Potency entry in experiment [3], in experiment [12], in experiment [13], in [16], in [9] and in experiment [11] was “inactive” in each case. Further, the molecule was called inactive in experiment [6], in [7] and in experiment [8]. For the same molecule, the max response in [15] was -20.9%. The activation in experiment [10] was -0.227% (inactive).
Take `CCCC[C@H](C)C[C@H](O)/C=C/[C@H]1[C@H](O)CC(=O)[C@@H]1CCCC/C=C/C(=O)O`: the Potency entry in experiment [1] is “inactive”.
Same read-out and setting: under `CCCCC(=O)O[C@]1(C(=O)COC(C)=O)CC[C@H]2[C@@H]3CCC4=CC(=O)C=C[C@]4(C)[C@H]3[C@@H](O)C[C@@]21C` stands “inactive”.
Consider `Cc1ccc([N+](=O)[O-])c(C)c1`, for which the Potency in [2] is > 92 µM (inactive). In addition, the Potency entry in experiment [3], in experiment [13], in experiment [16], in [9], in [17] and in experiment [11] was “inactive” each time. The result in [6] and in experiment [7] was inactive. In addition, the max response in [15] is -27.9% and -14.4%.
For `COc1c2ccoc2cc2oc(=O)ccc12`, the Potency entry in experiment [18] is “inactive”. For the same molecule, the outcome in experiment [7] was inactive. In addition, the max response in experiment [19] was -2.53% (inactive).
Regarding `CO[C@@H]1C[C@H](O[C@H]2[C@H](C)[C@H](O[C@@H]3O[C@@H](C)C[C@@H](N(C)C)[C@H]3OC(C)=O)[C@H](C)C[C@]3(CO3)C(=O)[C@H](C)[C@H](OC(C)=O)[C@H](C)[C@H](C)OC(=O)[C@@H]2C)O[C@H](C)[C@H]1OC(C)=O`, the Potency result in [1] was “inactive”.
